# Reference: PubChem BioAssay (NCI)
# The panel holds about 83,000 compounds, 20% with a hit somewhere; the sample as a whole holds those more often.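 Single-concentration screen, 48 h exposure, 96-well plates. Endpoint: percent growth. Below 10 = active.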 Unmarked numbers belong to inactive results. Activity calls are given as the source filed them.
# Experiments:
# Experiment in all cases: NCI-60 one-dose screen, 48 h (100 = growth as untreated, 0 = no growth, -100 = all killed)
# Conditions in all cases: 10 µM unless noted
# NCI-H23 lung = system: NCI-H23 lung
# NCI-H226 lung = system: NCI-H226 lung
# NCI-H322M lung = system: NCI-H322M lung
# HOP-62 NSCLC = system: HOP-62 NSCLC
# NCI-H460 lung = system: NCI-H460 lung
# HOP-92 NSCLC = system: HOP-92 NSCLC
# NCI-H522 lung = system: NCI-H522 lung
# A549/ATCC NSCLC = system: A549/ATCC NSCLC
# 786-0 renal = system: 786-0 renal
# COLO 205 colon = system: COLO 205 colon
# DU-145 prostate = system: DU-145 prostate
# K-562 leukemia = system: K-562 leukemia
# MALME-3M melanoma = system: MALME-3M melanoma
# MDA-MB-231 breast = system: MDA-MB-231 breast
# RXF 393 renal = system: RXF 393 renal
# SF-268 CNS = system: SF-268 CNS
# SF-295 CNS = system: SF-295 CNS
# SF-539 CNS = system: SF-539 CNS
# UACC-257 melanoma = system: UACC-257 melanoma
# M14 melanoma = system: M14 melanoma
SMILES,growth (NCI-H23 lung),growth (NCI-H226 lung) [%],growth (NCI-H322M lung) [%],growth (HOP-62 NSCLC) [%],growth (NCI-H460 lung),growth (HOP-92 NSCLC),growth (NCI-H522 lung),growth (A549/ATCC NSCLC) [%],growth (786-0 renal) [%],growth (COLO 205 colon),growth (DU-145 prostate),growth (K-562 leukemia),growth (MALME-3M melanoma),growth (MDA-MB-231 breast),growth (RXF 393 renal),growth (SF-268 CNS) [%],growth (SF-295 CNS),growth (SF-539 CNS),growth (UACC-257 melanoma),growth (M14 melanoma) [%]
CCc1ccc(Oc2c(-c3ccc(OCc4ccc(Cl)cc4)cc3O)n[nH]c2C(F)(F)F)cc1,3.59% (active),24.8,35.3,57.5,3.21% (active),-17.2% (active),-22.9% (active),33.5,64.4,95.7%,15%,3.36% (active),-28.3% (active),27.6%,65%,30,88.1%,56.6%,6.85% (active),30.5
CCN(CC)CCNc1nc2ccccc2c2c(=O)c3cc(Cl)ccc3sc12,79.7%,91.7,87.5,76.7,8.93% (active),28.6%,63.9%,52.3,74.5,64.2%,43%,-25.5% (active),88.4%,-2.23% (active),79.1%,62.1,29.2%,67.2%,93.2%,31
COc1ccc(S(=O)(=O)n2c3ccccc3n3ncc(-c4nnc(C)o4)c23)cc1,31.7%,55.7,49,37.3,14.2%,66%,31.2%,27.4,42.7,7.03% (active),22.8%,15.4%,66.9%,30.1%,-22.2% (active),53,6.74% (active),-1.67% (active),84.1%,15.4
CC(=O)c1ccc(Nc2nc(C(C)=O)c(C)s2)cc1,96%,66.2,82,95.4,97.8%,102%,87.9%,95.5,95.8,109%,102%,88.7%,105%,98%,101%,98,98.6%,103%,103%,104
CCCCn1c(=O)c(-c2cc(-c3ccc(Cl)cc3)nc(-c3ccc(Cl)cc3)c2)cc2cc(C)ccc21,101%,105,95.5,102,106%,103%,94.9%,98.2,102,111%,112%,99.3%,105%,92.8%,105%,98,99.1%,97.9%,100%,102
Cc1ccc(NC2=C(Cl)C(=O)c3nc(C)ccc3C2=O)cc1,-30.5% (active),38.1,55.7,75.2,9.01% (active),-71% (active),-25.7% (active),54.6,21.6,106%,-62.2% (active),6.64% (active),-37.4% (active),-80.3% (active),-57.2% (active),66.8,62.1%,-85.6% (active),-73.8% (active),29.1
